The panel holds about 83,000 compounds, 20% with a hit somewhere; the sample as a whole holds those more often.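 A percent growth of 40 corresponds to 60% growth inhibition; 0 means no net growth; -100 means all cells died. Active threshold: below 10.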 Calls of active or inactive are those of the source.
How the values were obtained:
Test in all cases: NCI-60 one-dose screen, 48 h (100 = growth as untreated, 0 = no growth, -100 = all killed)
Conditions in all cases: 10 µM unless noted
[1] = test system: NCI-H23 lung
[2] = test system: NCI-H322M lung
[3] = test system: HOP-62 NSCLC
[4] = test system: NCI-H460 lung
[5] = test system: HOP-92 NSCLC
[6] = test system: NCI-H522 lung
[7] = test system: A549/ATCC NSCLC
[8] = test system: 786-0 renal
[9] = test system: COLO 205 colon
[10] = test system: DU-145 prostate
[11] = test system: K-562 leukemia
[12] = test system: MALME-3M melanoma
[13] = test system: MDA-MB-231 breast
[14] = test system: RXF 393 renal
[15] = test system: SF-268 CNS
[16] = test system: SF-295 CNS
[17] = test system: SF-539 CNS
[18] = test system: UACC-257 melanoma
[19] = test system: M14 melanoma

Measured: growth

NCCn1cc(-c2nc(-c3c[nH]c4ncccc34)cs2)c2cc(F)ccc21
inactive: [1] 76.7% | [2] 76.9% | [3] 73.6% | [4] 51.3% | [5] 49.1% | [6] 90.7% | [7] 61.7% | [8] 87.5% | [9] 49.2% | [10] 93.9% | [11] 22.6% | [12] 78.6% | [13] 63.9% | [14] 86.7% | [15] 82.1% | [16] 96.7% | [17] 82.7% | [18] 93.8% | [19] 86.2%

CSc1ccc(N(C)c2nc(C)nc3c2CCC3)cc1
active: [3] 2.72% | [4] 6.41% | [5] -17% | [6] -26.7% | [7] 6.42% | [9] -64.9% | [10] 9.33% | [11] 5.51% | [17] -16.1% | [19] 5.22%
inactive: [1] 16.7% | [2] 57.4% | [8] 14.4% | [12] 92.8% | [13] 10% | [14] 44.7% | [15] 26.9% | [16] 14.3%

O=C(CI)Nc1ccc(O)c2ccccc12
inactive: [2] 104% | [3] 46.9% | [7] 64.8% | [10] 41.9% | [18] 10.7%
active: [1] -7.45% | [5] -24.8% | [6] -79.4% | [8] -22.5% | [9] -85.6% | [11] -16.2% | [12] -14% | [13] -11.8% | [14] -89.7% | [15] -0.419% | [17] -28.6% | [19] -58.9%

COc1ccc(C(=O)/C=C/c2cc(-c3cc(OC)c(OC)c(OC)c3)n[nH]2)cc1OC
active: [2] -42.4% | [3] -56.6% | [4] -17.4% | [6] -78.5% | [8] -34.7% | [9] -65.7% | [10] 1.8% | [11] 3.36% | [12] -75.5% | [13] -4.03% | [14] -78.8% | [15] -20.1% | [17] -96.2% | [19] -7.08%
inactive: [1] 71.2% | [5] 42.8% | [7] 31.3% | [18] 24.6%

O=C(NO)c1ccc(Cn2c(=O)n(-c3ccccc3)c(=O)c3ccccc32)cc1
inactive: [2] 38.8% | [3] 29.3% | [4] 39% | [5] 48.4% | [7] 37.7% | [8] 71% | [10] 21.9% | [13] 55.1% | [15] 43.9% | [16] 13.6%
active: [1] -38.7% | [6] -21.7% | [9] -62.4% | [11] 3.42% | [14] -13.1% | [17] -8.95%

Oc1cccc2ccc(N/N=C/c3cc(CN4CCCCC4)c(O)c4ncccc34)nc12
active: [1] -10.8% | [3] 1.83% | [4] -40.3% | [6] -16% | [8] 5.33% | [9] 8.41% | [13] -4.71% | [14] 9.94% | [16] -5.38% | [17] 4.73% | [19] -24.8%
inactive: [2] 25.5% | [10] 24.1% | [11] 13.1% | [12] 19.1% | [15] 12.6% | [18] 13.4%

O=C1C(=O)c2ccccc2C(O)=C1CCCc1ccc(C2CCCCC2)cc1
inactive: [1] 36.9% | [2] 81.3% | [3] 44% | [5] 40.7% | [6] 54.7% | [7] 21.1% | [8] 30.8% | [9] 42.6% | [10] 39.2% | [11] 32.8% | [12] 87.9% | [13] 52.1% | [14] 67.2% | [15] 38.1% | [16] 39.7% | [17] 29.2% | [18] 34.9% | [19] 56.3%

COc1ccc(C2(Cl)c3ccccc3N(c3ccccc3)c3ccccc32)cc1
active: [1] -14.8% | [2] 9.96% | [3] 8.43% | [5] -14.7% | [6] -3.22% | [7] 9.18% | [8] -48.8% | [9] -42.8% | [11] 8.99% | [12] -57% | [13] -23.8% | [14] -28.4% | [16] -36.6% | [17] -20.3% | [18] -41.5% | [19] -55.1%
inactive: [10] 16.8% | [15] 15.4%

C[C@H]1[C@@H]2[C@H]3CC[C@@H]4[C@@]5(C)Cc6c([nH]c7ccccc67)C(C)(C)[C@@H]5CC[C@@]4(C)[C@]3(C)CC[C@]23CO[C@]1(C)[C@@H](C(=O)/C=C/c1ccccn1)C3
inactive: [1] 91.7% | [2] 112% | [3] 109% | [4] 98.3% | [5] 67.2% | [6] 92.1% | [7] 89.4% | [8] 106% | [9] 102% | [10] 102% | [11] 72.5% | [12] 106% | [13] 85% | [14] 89.3% | [15] 88.8% | [16] 99.4% | [17] 84.9% | [18] 103% | [19] 93.6%

CC(C)(C)c1ccc(OP(=S)(N/N=C/c2ccccc2O)Oc2ccc(C(C)(C)C)cc2)cc1
inactive: [1] 58.1% | [2] 76.3% | [3] 91.7% | [4] 87% | [5] 70.6% | [6] 12.1% | [7] 56.7% | [8] 68.6% | [9] 79.7% | [10] 92% | [11] 59% | [12] 86.8% | [13] 63.5% | [14] 87.3% | [15] 69.8% | [17] 66.8% | [18] 59.8% | [19] 77.7%

C=C(C)[C@@H]1CC[C@]2(C(=O)O)CC[C@]3(C)[C@H](CC[C@@H]4[C@@]5(C)C/C(=C/c6cccc(I)c6)C(=O)C(C)(C)[C@@H]5CC[C@]43C)[C@@H]12
inactive: [1] 20.3% | [2] 37.2% | [3] 21.8% | [4] 11.8% | [5] 16% | [6] 10% | [7] 17.2% | [8] 25% | [9] 28% | [10] 28.7% | [11] 12.5% | [12] 53.3% | [13] 56% | [14] 51.9% | [15] 25.5% | [16] 26.7% | [17] 48.3% | [18] 20.7% | [19] 30.3%

CC(C)=CCC[C@](C)(O)[C@H]1CC[C@]2(C)[C@@H]1CC[C@@H]1[C@@]3(C)C/C(=C/c4cccc([N+](=O)[O-])c4)C(=O)C(C)(C)[C@@H]3CC[C@]12C
inactive: [1] 74.9% | [2] 103% | [3] 97.4% | [4] 87.2% | [5] 76.6% | [6] 90.5% | [7] 71% | [8] 88% | [9] 94% | [10] 68.2% | [11] 74% | [12] 84.5% | [13] 88.9% | [14] 90.1% | [15] 93.2% | [16] 103% | [17] 96% | [18] 97.9% | [19] 83%

c1csc(-c2nc(-c3cc4ccccc4c(N4CCOCC4)n3)cs2)c1
active: [12] 0.576%
inactive: [1] 87.8% | [2] 94.1% | [3] 97.6% | [4] 100% | [5] 116% | [6] 93.8% | [7] 95.6% | [8] 96.9% | [9] 20.5% | [10] 113% | [11] 102% | [13] 88.7% | [14] 111% | [15] 91.6% | [16] 101% | [17] 103% | [18] 17.3% | [19] 49.1%

Source: PubChem BioAssay (NCI)
